Hits are enriched below; roughly 3.8% of the tested compounds scored in any of these assays.
Ecoli rRNA inh: reduced GFP signal of wild-type E. coli, primary screen, bacterial rRNA inhibitor project, GFP/RFP fluorescence, OD600, single point. actives 1.6% (n = 350,000). AID 720706, 2013. GFP signal change (wild-type ribosome), % (test concentration not listed). E. coli WT GFP vs humanized-ribosome RFP mutants, 24 h; hits give low values; DMSO median 0, no signal -100;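 active = significant combined selectivity score with lowered wild-type GFP, culture density cut under 30%, mutant RFP and density less affected; inactive = any of these conditions unmet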
ADAM17 inh: ADAM17 inhibitors, primary screen, biochemical, QFRET. Disintegrin and metalloproteinase domain-containing protein 17 (Homo sapiens), P78536. actives 0.83% (n = 370,000). AID 720648, 2013. inhibition, % at 6.95 µM. recombinant ADAM17, EDANS/DABCYL FRET peptide cleavage;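 active = inhibition above the mean of compounds lying between control limits plus 3 SD, set per campaign, cut at about 8.5% in these data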;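 note: 0% = DMSO-only wells as the low control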
KLK7 zymogen act: proKLK7 zymogen activators, primary screen, biochemical, fluorescence intensity. activation, % at 7 µM. AID 652039, 2013. actives 0.9% (n = 370,000). purified proKLK7, EDANS-DABCYL substrate fluorescence; 100% is mature enzyme control, 0% vehicle. Kallikrein-7 (Homo sapiens), P49862;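 active = activation above the mean of all tested compounds plus 3 SD, computed per campaign excluding outliers beyond control limits, cut at about 13% in these data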
ADAM10 inh: human ADAM10 inhibitors, primary screen, biochemical, QFRET, HTS | Disintegrin and metalloproteinase domain-containing protein 10 (Homo sapiens), O14672 | recombinant ADAM10, EDANS/DABCYL FRET peptide cleavage, 3 h | inhibition, % at 7 µM | actives 0.62% (n = 370,000) | AID 720582, 2013;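 active = inhibition above a per-campaign cutoff equal to the mean of compounds falling between control-based bounds plus 3 SD, cut at about 20% in these data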;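 note: 0% = DMSO wells while the 100% control is not disclosed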
FGF22 binding: binders of human FGF22 protein, primary screen, FGF22 synaptogenesis inhibitor project, biophysical, thermal shift, single point. AID 651658, 2012. activity (Tm shift, normalised), % at 9.99 µM. Fibroblast growth factor 22 (Homo sapiens), Q9HCT0. actives 1.5% (n = 340,000). recombinant FGF22 thermal shift, SYPRO orange fluorescence; percent of sucrose octasulfate shift, DMSO zero;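 active = mean Tm shift, scaled 0 neutral to 100 positive control, at about 1.3% or above, every replicate too, limit read from the data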
Target sequence (Q9HCT0 whole entry, looked up): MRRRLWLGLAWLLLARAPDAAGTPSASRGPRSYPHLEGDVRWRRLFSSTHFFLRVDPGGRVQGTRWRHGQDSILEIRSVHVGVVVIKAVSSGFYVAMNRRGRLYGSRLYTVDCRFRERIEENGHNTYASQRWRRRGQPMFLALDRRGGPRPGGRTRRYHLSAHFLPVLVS
Active calls of the source: *; · = no result given; ! = a repeat was not active.

SMILES	Ecoli rRNA inh	ADAM17 inh	KLK7 zymogen act	ADAM10 inh	FGF22 binding
CCOc1ccc(CCNC(=O)CN2C(=O)c3cccnc3Oc3ccc(C)cc32)cc1OCC	-9	1	0	9	0
COC(=O)c1ccc(CSc2cc(C)c3ccccc3n2)o1	-22*	0	0	3	0
CC(C)Cc1ccc(C(C)C(N)=Nc2ccc(O)cc2)cc1 (centres undefined)	-44*	-6	-1	7	0
CC(=O)c1sc2nc(CSc3nnnn3-c3ccccc3)[nH]c(=O)c2c1C	4	-15	-1	-40	0
COc1ccc(N2CCN(C(=O)c3ccccc3)CC2)c([N+](=O)[O-])c1	-23*	-4	0	2	0
COc1ccc2c3c(n(C)c2c1)[C@H](CO)N(C(=O)Nc1ccccc1F)CC31CCN(C(=O)c2ccccc2)CC1	-1	·	·	·	·
Cc1cc(=O)n(C)c(=O)n1CCCCCOc1cccc([N+](=O)[O-])c1	·	-3	0	0	·
S=c1[nH]nc(-c2ccc3ccccc3n2)n1-c1ccc2c(c1)OCCO2	-33*	0	0	-6	0
CCOc1ccc(OCC)c(NC(=O)CSc2nc3cccnc3n2C)c1	-33*	-3	0	1	0
CCOC(=O)c1cnn(-c2c(Cc3ccccc3)c(C)nc3c(-c4ccccc4)c(C)nn23)c1N	·	10*	-1	10	·
C[C@@H]1CCCCO[C@H](CN(C)Cc2ccc(Cl)c(Cl)c2)[C@@H](C)CN([C@H](C)CO)C(=O)c2cc(N(C)C)ccc2O1	-15	2	0	11	43*!
Cc1ccc(S(=O)(=O)N2C[C@H](O)COC[C@H]3O[C@H](CC(=O)NCC4CCCCC4)CC[C@@H]32)cc1	-3	·	·	·	0
Cc1cc(C)c(S(=O)(=O)N2CCN(C(=O)c3cccs3)CC2)c(C)c1	-32	1	0	2	43*
COc1ccccc1N1CCN(C(=O)c2ccco2)CC1	-2	-1	0	-2	0
C[n+]1ccc2[nH]c3ccccc3c2c1	10	-13	1	-52	0
Cc1ccc(-c2cc(Cc3ccccc3)c(=O)[nH]n2)cc1	-36*	-1	0	3	0

Assay outcomes (PubChem BioAssay)
